About 8,600 (12%) of roughly 69,000 compounds showed an effect of 50% or more. The full list was thinned out, with strong results kept by preference.
These molecules were tested on Plasmodium berghei (assay: Screen against P. berghei liver stage (PbLuc), transformed with Luciferase, at 10uM). Conditions: tested at 10 uM.
Assay type: functional, HepG2

Row | SMILES | INHIBITION
1 | Fc1cnc(N2CCC3(CCCN(c4nncs4)C3)C2)nc1 (stereo not given) | 4.68%
2 | Cc1cccc(N2CCN(CCNC(=O)C(C)n3cncn3)CC2)c1 (stereo not given) | 55.5%
3 | COc1cc(Cc2nc3c([nH]2)CC(C)(C)CNC3=O)cc(OC)c1 | 59.4%
4 | CCNc1nc2c(s1)C(=O)CN(C(=O)NCCc1ccccc1)C2 | 24.4%
5 | Cc1ncsc1CCN(C)C(=O)CN1C(=O)OC[C@@H]1c1ccccc1 | 66.5%
6 | Cc1ccsc1C(=O)N1CC[C@H]2CO[C@H](CN(C)C)[C@H]2C1 | -47.5%
7 | CN(C)CCOC1CC2(CCN(c3cnccn3)CC2)c2ccccc21 (stereo not given) | 31.9%
8 | Nc1nc(CN2CCCC2Cn2cncn2)nc2ccccc12 (stereo not given) | -26.22%
9 | COCCNC(=O)c1nnc2ccc(N3CCOCC3)cc2n1 | 54%
10 | Fc1ccccc1C(CNc1ccncn1)N1CCCC1 (stereo not given) | 43.4%
11 | CCN1CCCN(S(=O)(=O)c2cc3ccccc3o2)CC1 | 46.6%
12 | COc1ccc(CN2C[C@H](OCC3CCOCC3)[C@H]3COC[C@H]32)cc1 | 41.8%
13 | O=C(c1ccc2c(c1)[nH]c(=O)n2C1CCC(O)CC1)N1CCOCC1 (stereo not given) | 48%
14 | COCCN1CCN(c2ccc(C)nn2)Cc2cccnc21 | -2.03%
15 | CCc1csc(CNC2CCN(c3ccc(C)cc3)CC2)n1 | 1.94%
16 | CC(C)N(C)Cc1noc2c1CN(C(=O)c1ccsc1)CC2 | -18.5%
17 | COc1cc(CNCCc2cnn(C)c2)cc2c1OCO2 | -3.75%
18 | COc1ccc(CN2CCCCCC2c2cccs2)c(OC)c1 (stereo not given) | 10.2%
19 | O=C(NCCCN1CCOCC1)c1ccn(-c2ccc3ccccn23)n1 | 39.8%
20 | CN(C)c1cc2c(nn1)CCN(C(=O)C1Cc3ccccc3O1)C2 (stereo not given) | 56.4%
21 | Cn1cnc2c1CCN(Cc1csc(C3CCCC3)n1)C2 | -19.9%
22 | CC(C)NC1CCc2c(ccc(=O)n2CC2CC2)C1 (stereo not given) | 47.4%

Row | SMILES | INHIBITION
23 | COc1nc2cc(C)ccc2cc1CN(C)Cc1n[nH]c2c1CCCC2 | 28.15%
24 | O=C(NCCCN1CCOCC1)C(OC1CCCC1)c1ccccc1 (stereo not given) | -12.1%
25 | COc1cccc(SCCCn2cnc3c(N)ncnc32)c1 | 52.1%
26 | CCCn1cc(-c2ccnc(NC3CCCc4ccccc43)n2)c(C)n1 (stereo not given) | 72.3%
27 | N#CCCN(CCC#N)C(=O)c1cccc(N2CCNC2=O)c1 | 46.1%
28 | CCc1c(C(=O)NC2CCS(=O)(=O)C2)cnn1-c1ccc(C)cc1 (stereo not given) | -17%
29 | CCc1c(C)[nH]c(C(C)(C)N)nc1=O | 60.4%
30 | O=C(c1cscn1)N1CCn2cnc(COCC3CC3)c2C1 | -6.23%
31 | COCc1ncc(CN2C[C@@H](C(=O)O)[C@H](C(C)C)C2)cn1 | 24.2%
32 | Cc1ccc2c(c1)[C@@H](CC(=O)N(C)C)CCO2 | 14.5%
33 | CSCC[C@@H](CO)NC(=O)c1sc(-c2ccccc2Cl)nc1C | 9.84%
34 | CC(C)(C)c1nnnn1CC(=O)N(CCC#N)c1ccccc1 | 65.6%
35 | Cc1ccc(N2CCN(C(=O)CCc3n[nH]c(C)n3)CC2=O)cc1 | 2.7%
36 | CC(C)N1CCOCC2(CCCN(C(=O)c3cncn3C)C2)C1 (stereo not given) | 76.3%
37 | Cc1ccc(CN2CCC3(CC2)CC(CC(=O)NC(C)C)CO3)s1 (stereo not given) | -62.7%
38 | CC(C)=CCN1C[C@@H]2CC[C@H]1CN(Cc1coc(C)n1)C2 | 55%
39 | CN(CCc1cn[nH]c1)C(=O)CCc1ccc(Cl)cc1 | 49%
40 | CCc1nnc(C(C)N2CCN(CCC(=O)NC3CC3)CC2)o1 (stereo not given) | 33.1%
41 | CCC(=O)Nc1ccc(N2CCC(OC)CC2)c(C(F)(F)F)c1 | 45.1%
42 | CNC(=O)C1CCCCN1C(=O)c1n[nH]c(=O)c2ccccc12 (stereo not given) | 8.53%
43 | Cc1cc(C)n(CC2CCCN2C(=O)c2cccc(C#N)c2)n1 (stereo not given) | -3.585%
44 | CC(C)c1nnc(CN2CCCC3(CC2)CN(C)C(=O)O3)o1 (stereo not given) | 23.9%

Row | SMILES | INHIBITION
45 | CC(C)c1cc(N2CCSCC2)n2nccc2n1 | -6.03%
46 | CCn1ccnc1CN1CCCN(C(=O)c2csc(C)n2)CC1 | -1.55%
47 | CNC(=O)C1CCN(C(=O)CCn2cccn2)CC1 | 62.8%
48 | COc1ccccc1NC(=O)NCC(O)c1ccc(F)cc1F (stereo not given) | 12.7%
49 | Cc1csc(CN2CC[C@H]3C[C@@H](c4nc(C)no4)O[C@@H]3C2)n1 | -11.6%
50 | COc1ccc(-c2cnc3n2CCNC32CCN(S(C)(=O)=O)CC2)cc1 | 57.1%
51 | CCN1CCC(=O)N(C)Cc2cc(F)ccc21 | 35.8%
52 | O=C(O)c1cncc(Cc2cccc(F)c2)c1 | -19.7%
53 | COCCOC(=O)N1C[C@@H]2CC[C@H]1CN(C1Cc3ccccc3C1)C2 | -55%
54 | Cc1cc(CN(CCO)Cc2cc(Br)ccc2F)no1 | 37.8%
55 | COC(=O)CC1CCCCN1CC(=O)Nc1cc(F)ccc1F (stereo not given) | 47.2%
56 | O=C(NCc1ccco1)[C@@H]1CCO[C@@H]2CCN(CC3CC3)C[C@@H]21 | 67.2%
57 | CCOc1cccc(C2CC(=O)NCc3nc(N(C)C)sc32)c1 (stereo not given) | 11.7%
58 | Cc1cc(C(=O)N2CCC3(CC2)CC(c2cccnc2)C(=O)N3C)no1 (stereo not given) | -36.5%
59 | Cc1cnc(N2CCc3cc(C(=O)O)c(N(C)C)nc3CC2)nc1 | 31.2%
60 | CSCCC(NC(=O)C1CC1)C(=O)N(C)Cc1ccsc1 (stereo not given) | 42.6%
61 | CCc1nc(CC(=O)N2CCCC2Cn2cccn2)cs1 (stereo not given) | 2.61%
62 | O=C1CC(c2ccc(O)cc2)c2c(c(C(=O)O)cn2-c2ccccc2)N1 (stereo not given) | 25.2%
63 | COc1ccccc1CNc1ncc(-c2cc(C)no2)c(C(C)C)n1 | 79.7%
64 | CN1C(=O)C(c2cccnc2)CC12CCN(CCO)CC2 (stereo not given) | -7.24%
65 | Cc1ccc2c(c1)OC1(NC2=O)C(=O)N(C)c2ccccc21 (stereo not given) | 31.6%
66 | CCC(C)(N)c1nc(C(C)C)cc(=O)[nH]1 (stereo not given) | -4.35%

Row | SMILES | INHIBITION
67 | CCn1c(CN2CCCC(O)(c3ccc(F)cc3)CC2)cnc1SC (stereo not given) | 51.1%
68 | CCOC(=O)c1s/c(=N\C(=O)COc2cnc(C)cc2O)[nH]c1C | 3.52%
69 | CC(C)c1n[nH]c(C2CN(C(=O)CCn3ccccc3=O)CCO2)n1 (stereo not given) | 5.97%
70 | Cc1ccc(-c2nc(CCNC(=O)NC3CCN(C)CC3)co2)cc1 | -9.14%
71 | Cn1ncc(N2CCC(CNC(=O)[C@@H](N)c3ccccc3)CC2)cc1=O | -12.4%
72 | CC(O)CN1CCN(C(=O)CN(C)c2ccc(C#N)cn2)CC1 (stereo not given) | 18.4%
73 | CC(C)(C)CC(=O)NCC1CCCS1 (stereo not given) | 43.4%
74 | COCCOc1ncccc1C(=O)N1CCCC(n2ccnc2C)C1 (stereo not given) | -19.9%
75 | CS(=O)(=O)CCNC(=O)N1CC2(CCCC2)c2ccccc21 | -8.91%
76 | COc1cccc(S(=O)(=O)N2CCn3cnc(COCC4CC4)c3C2)c1 | 15.9%
77 | CCn1cc(NC(=O)NCCN2CCCCCC2=O)cn1 | 7.24%
78 | COCCC(=O)N1CCC2(CC1)CN(S(C)(=O)=O)Cc1ccccc1O2 | -0.66%
79 | Cc1c(C(=O)NC2CCCOC2)nnn1-c1ccccc1 (stereo not given) | 17.1%
80 | Cc1nnc([C@@]23CCO[C@@H]2CCN(S(=O)(=O)c2cccnc2)C3)o1 | -1.36%
81 | Cc1ccsc1CNCc1c(C(C)C)nn(C)c1N1CCOCC1 | 9.52%
82 | CN1CCCC[C@@H]2[C@H]1[C@@H](c1ccccc1)CCN2C(=O)c1cccnc1 | 47.2%
83 | Cn1cc(-c2cnc(N3CCOCC3)nc2)cc1C(=O)NC1CC1 | -1.55%
84 | c1cc(CNCc2ccnc(N3CCCCC3)c2)c2c(c1)OCCCO2 | 70.1%
85 | Fc1cccc(-c2nnn3c2COC(CNCc2cccs2)C3)c1 (stereo not given) | 1.9%
86 | Fc1ccc(C2CN(c3ncnc4[nH]ncc34)CCO2)cc1 (stereo not given) | 40.8%
87 | CC(C)(C(=O)NCC1CCN(Cc2ccccn2)C1)c1ccccc1 (stereo not given) | 49.2%
88 | CN(C)C(=O)C1CCC2(CCN(Cc3cnn(C)c3)CC2)C1 (stereo not given) | 55.5%

Row | SMILES | INHIBITION
89 | C1CN(CC2CC2)C(COCC2CC2)c2nnn(CC3CC3)c21 (stereo not given) | 15.6%
90 | O=C(CCc1ccc(F)cc1)NCc1ccnc(NC2CC2)c1 | 53.3%
91 | O=S1(=O)CCN2C(=N1)Oc1ccc(S(=O)(=O)N3CCCC3)cc12 | 86.6%
92 | CN1CC(=O)N(c2cccc(F)c2)CC12CCN(Cc1cncn1C)C2 (stereo not given) | -15.7%
93 | Cn1cc(CN2CCCC23CCN(C(=O)c2cccs2)CC3)cn1 | 28.4%
94 | CC(C)NC(=O)N1CC(=O)c2sc(Nc3ccc(C#N)cc3)nc2C1 | 61.9%
95 | O=C(NCCCNc1ccc(C(F)(F)F)cn1)c1ccc2c(c1)OCO2 | 60.5%
96 | Cc1cc(-c2cc(S(=O)(=O)N3C[C@H](C4CC4)[C@@H](N)C3)c(C)s2)on1 | 45.3%
97 | Cc1noc([C@H]2C[C@H]3OCC[C@H]3N(Cc3ccc4c(c3)OCO4)C2)n1 | 17.6%
98 | COC(=O)c1sccc1S(=O)(=O)N1CCC(Oc2ncccc2Cl)CC1 | 38.5%
99 | CC(C)c1nc(C2CCCN(C(=O)CCn3cncn3)C2)no1 (stereo not given) | 31.2%
100 | CS(=O)(=O)c1cccc(C(N)c2ccccc2)c1 (stereo not given) | -19.4%
101 | CN(CCc1ccccc1)c1cnn(CC(=O)N2CCOCC2)c(=O)c1 | 20.2%
102 | CCn1nc2c(cc1=O)CN(Cc1nc(-c3ccsc3)no1)CC2 | 7.7%
103 | CNC(=O)[C@H]1C[C@@H]2CCN(Cc3ccc4c(c3)OCO4)C[C@@H]2O1 | -9.18%
104 | Cn1ccnc1CN1CCN(CCOc2ccccc2F)CC1 | 7.27%
105 | COc1ccc(-n2cc3[nH]c(=O)n(Cc4cccc(F)c4)n3c2=O)cc1 | -67%
106 | CCc1cc(N2CCC(NCCc3nc(C)c(C)s3)CC2)nc(C)n1 | 30.3%
107 | CC(C(=O)N1CCN(C)CC1)n1cc(Br)cn1 (stereo not given) | 21.7%
108 | CCc1nc2c(c(N3CCOCC3)n1)CCN(C(=O)c1ccon1)CC2 | 52.2%
109 | Cc1nc(CNc2ccccc2CCC(F)(F)F)cs1 | -13.6%
110 | O=C1CCN(CCS(=O)(=O)c2ccc(Cl)cc2)CCN1 | 7.43%

Reference: ChEMBL document CHEMBL4513216, “Probing the Open Global Health Chemical Diversity Library for Multistage-Active Starting Points for Next-Generation Antimalarials” (ACS Infect Dis, 2020)
